Bioassay records: PubChem, several laboratories
ATG4B inh: blocks human ATG4B protease cleavage of LC3 substrate | 340,000 compounds, 0.51% hits | ATG4B cleavage of LC3-PLA2, NBD-HPC fluorescence, 1 h | inhibition, % at 8.33 µM; in the data active = inhibition above about 40%
Target sequence (Q9Y4P1 whole entry, looked up): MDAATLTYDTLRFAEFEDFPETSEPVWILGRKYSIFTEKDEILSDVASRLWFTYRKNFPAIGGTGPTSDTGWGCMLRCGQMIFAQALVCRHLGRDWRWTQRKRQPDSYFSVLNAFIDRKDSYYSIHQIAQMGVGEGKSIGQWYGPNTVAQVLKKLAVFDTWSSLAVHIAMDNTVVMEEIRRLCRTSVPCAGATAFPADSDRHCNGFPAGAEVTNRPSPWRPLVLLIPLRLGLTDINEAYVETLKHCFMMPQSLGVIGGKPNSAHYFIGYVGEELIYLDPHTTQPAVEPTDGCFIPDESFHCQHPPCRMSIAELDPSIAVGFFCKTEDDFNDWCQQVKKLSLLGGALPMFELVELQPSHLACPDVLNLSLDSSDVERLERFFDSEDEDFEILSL
FAS TE block: inhibitors of human fatty acid synthase thioesterase domain; 360,000 compounds, 0.67% hits; AID 602261; inhibition, % at 15 µM; P49327; recombinant FAS-TE, OMFH fluorogenic substrate, fluorescence endpoint;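 active = compounds whose normalised, plate-corrected inhibition of enzyme fluorescence in the single-dose primary screen is 50% or more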;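 also: 0% = DMSO with enzyme and 100% = substrate without enzyme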
NadD inh: NadD (S. aureus) enzyme inhibition; purified NadD enzyme, colorimetric absorbance read-out; inhibition, % at 20 µM; 360,000 compounds, 0.78% hits; in the data active = inhibition above about 26%
Mot1-301 SUMO: blocks SUMOylation pathway, rescuing yeast Mot1-301 growth; S. cerevisiae Mot1-301 growth rescue, ATP luminescence, 38.5C; percent above DMSO median, 100 means doubled; AID 2716; growth rescue, % at 18.8 µM; 320,000 compounds, 1% hits;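 active = every valid replicate shows activation above 250% relative to neutral control wells; inactive = the rest, any valid replicate at or below 250%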;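 also: OY570 slx delta 5 strain wells were the positive control but not used for scaling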
Calb FLC: C. albicans growth modulation with fluconazole | 300,000 compounds, 0.57% hits | growth inhibition, % (test concentration not listed) | C. albicans CaCi-2 (fluconazole-resistant clinical isolate) + fluconazole, Alamar Blue growth, 48 h;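 active = growth inhibition above about 58% in most replicates, limit read from the data, passing the limit was not always enough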;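 also: all wells also contain fluconazole at 8 µg/ml as a sub-toxic cotreatment; 0% = median of DMSO wells and 100% = median of geldanamycin control wells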
Yeast Mot1 SUMO: SUMO pathway inhibitors in yeast Mot1-301 growth; shares compounds with Mot1-301 SUMO; S. cerevisiae Mot1-301 galactose growth, ATP luminescence, 24 h; -100 = growth of slx-deleted rescue strain; growth activity, percent, % at 42 µM; 2,300 tested, under 10 active;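 active = Signal drops as the depositor expects, and the fitted half-maximal dose is no more than ten times the top valid tested dose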;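 also: more negative values mean stronger growth rescue toward the control strain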
Active calls of the source: *; i = inactive; ? = inconclusive; · = no result given; + = active, no number; [ ] = another dose, or the depositor's remark. Sampled rows, rich in hits. Any-hit rate of the full collection: about 3.1%.

SMILES	ATG4B inh	FAS TE block	NadD inh	Mot1-301 SUMO	Calb FLC	Yeast Mot1 SUMO
COc1cc(C(=O)Nc2cc(-c3cn4cccnc4n3)ccc2C)cc(OC)c1OC	7	0	0	3	1	·
Cc1ccc(C)c(N2CCN(C(c3ccncc3)c3nnnn3Cc3ccccc3)CC2)c1 (configuration not stated)	0	4	-4	422*	-1	1[21 µM]
CC1=CC(=O)C(C(C)C)=C/C1=N/OS(=O)(=O)c1ccccc1	0	26	-6	390*	?	-4
COC(=O)c1ccc(CNC(=O)COC(=O)Cc2ccsc2)cc1	-5	-1	-7	17	-5	·
COc1cc(NC(=O)c2ccc(S(=O)(=O)N(C)c3ccccc3)cc2)cc(OC)c1	-13	38	-6	·	·	·
O=C(Cn1ncc(Cl)c(Cl)c1=O)NC(=O)NC1CCCCC1	-1	14	4	-8	·	·
OCCOCCN1CCN(C2=Nc3ccccc3Sc3ccccc32)CC1	6	-4	0	7	-21	·
Cc1nc2nc[nH]n2c(=O)c1NS(=O)(=O)c1ccc([N+](=O)[O-])cc1	-3	-8	3	487*	0	0
CCN(C(=O)COC(=O)c1ccc2c(=O)n3c(nc2c1)CCC3)C1CCS(=O)(=O)C1 (configuration not stated)	0	-3	-4	·	-11	·
O=C(CCCC(=O)N/N=C/c1ccccc1C(=O)O)N/N=C/c1ccccc1C(=O)O	-9	-3	-4	419*	-3	1
COc1ccccc1OCCSc1nc2ccccc2n1CCC(=O)O	0	-4	0	+	-2	0
O=C(CSc1nc(-c2ccccc2)nc2ccc(F)cc12)Nc1cccc(C(=O)O)c1	0	-3	12	535*	10	1
CCC1NC(=O)c2cccnc2-n2c1nc1cc(F)ccc1c2=O (configuration not stated)	·	-8	7	·	·	·
N/C(=N\OC(=O)CSc1ccccc1)c1ccncc1	-7	-7	-2	3	7	·
CC1CCCCN1C(=O)C(Cc1ccccc1)N1C(=O)C2CCCCC2C1=O (configuration not stated)	5	-6	-3	862*	0	-1
C/C(=N\N1CCN(Cc2ccccc2Cl)CC1)c1ccc([N+](=O)[O-])cc1	-1	48	4	832*	1	1
COc1cc(C(=O)NN2C(=O)NC3(CCC(C)CC3)C2=O)ccc1OC(F)F (configuration not stated)	-13	-3	-2	-9	·	·
Cc1cc(F)ccc1S(=O)(=O)Nc1ccccc1C(=O)Nc1ccc2[nH]c(=O)[nH]c2c1	1	9	4	370*	14	0
CC1(C)CC(=O)c2cnc(NC(=O)CSc3nc4ccccc4o3)nc2C1	-12	-1	-4	851*	-1	1
CN(C)CCNC(=O)CCn1nc(-c2ccc(Cl)cc2)ccc1=O	-6	-2	-6	-11	3	·
COc1ccc(-c2cc(C(=O)Nc3cc(C)ccc3O)no2)cc1	-4	-7	2	369*	-6	1
COCC(=O)NNC(=O)c1ccccc1OC	-10	-6	2	438*	-3	0
O=C(COc1ccc2c3c(c(=O)oc2c1)CCCC3)NCc1cccnc1	0	-1	2	-5	0	·
Cc1cccc(NC(=S)NC(=O)/C=C/c2ccco2)c1	12	9	3	706*	-23	-1
O=S(=O)(c1cccs1)N1CCN(CC(O)COC2CCCc3ccccc32)CC1 (configuration not stated)	8	1	0	260	-5	·
SMILES	ATG4B inh	FAS TE block	NadD inh	Mot1-301 SUMO	Calb FLC	Yeast Mot1 SUMO
CCCCc1c(C)nc2ccccc2c1SCCC(=O)O	-4	0	12	-8	17	·
CC1(C)NC(=O)N(CCCOc2ccccc2Br)C1=O	5	-11	-2	+	-3	0
COC(=O)CCCC1=CC2=CC(=O)C(C)(OC(=O)c3cccs3)C(=O)C2=CN1Cc1ccccc1 (configuration not stated)	-1	0	8	0	34	·
COc1cc(OC)cc(OC(=O)c2ccc3c(=O)n4c(nc3c2)CCC4)c1	-10	4	0	359*	3	0
COc1ccc(Nc2oc(-c3cccs3)nc2C#N)cc1	-6	14	-12	918*	4	-1
COc1ccc2c(CC(=O)Nc3ncc(C)s3)coc2c1	6	2	-2	·	-1	·
CCC(=O)Nc1ccc(Br)c(Cl)c1	-1	0	2	703*	-7	1
COc1cccc(C(=O)NCC(C)(C)SCc2ccc(F)cc2)c1	-5	12	-8	16	4	·
CC(=O)c1ccc(N=C2NC(=O)C(CO)(CO)S2)cc1	-3	-1	-8	-12	-1	·
O=C(N/N=C/c1ccc([N+](=O)[O-])o1)c1ccccc1-n1cccc1	2	-2	-2	3	-8	·
Cc1cccc(C(=O)N2CCCC(N3CCN(c4ccc(F)cc4)CC3)C2)n1 (configuration not stated)	-3	-6	-2	-1	-5	·
C/C(=N\N=C(c1ccccc1)c1ccccc1)c1ccco1	8	18	-5	576*	5	0
CSc1nnc2c3cc(C)ccc3n(Cc3ccccc3)c2n1	1	-2	8	910*	13	0
O=C1NCCNC1c1ccccc1 (configuration not stated)	4	-8	3	·	·	·
COc1ccc(Br)cc1/C=N/NC(=O)CNC(=O)/C=C/c1ccccc1	5	13	13	0	-1	·
CCC(CC)NC(=O)c1oc2ccccc2c1COc1ccccc1	7	23	-3	518*	-5	0
COc1ccc(S(=O)(=O)N(C(=O)C(C)C)c2ccc3oc(=O)sc3c2)cc1	6	34	-4	15	13	·
CC(=O)Nc1ccc(-c2csc(NC(=O)C3CC(=O)N(c4ccc5c(c4)OCCO5)C3)n2)cc1 (configuration not stated)	-11	-23	13	508*	14	-1
O=C(CCN1CCN(c2ccccc2)CC1)N/N=C/c1ccc(O)c(O)c1O	-1	-9	30	·	114*	·
Cc1ccc(C)n1NC(=O)c1ccc(Cl)cc1	-1	-3	9	·	1	·
CC(=O)C(=Cc1ccc(C(=O)O)cc1)C(C)=O	5	-3	1	197	-14	·
Cn1cc(-c2ccc3c(c2)OCO3)c2ccccc21	·	32	-4	·	·	·
